In PubChem BioAssay:
Calls of active or inactive are those of the source.

What was measured:
Albumin (Bos taurus) = Albumin (Bos taurus) (UniProt P02769); test: compounds binding labelled BSA control protein – biochemical, small-molecule microarray, Alexa647 label, 635/667 nm fluorescence, artefact control for SMM control protein annotation, profiling panel (AID 1118); conditions: BSA-A647 binding, fluorescence 635 nm, higher = more signal;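 note: score merges 667 nm emission intensity and signal-to-noise per printed compound spot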
[1] = probe aXIP binding to arrayed compounds – biochemical, NeuroSMM set, 635/667 nm fluorescence, primary screen (AID 1119); conditions: small-molecule microarray, higher = more signal, called active from +8 up or from −8 down;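 note: probe is the protein aXip251-270 applied at 1 µg/mL to compound-printed slides; binding of probe to printed compounds measured as 667 nm fluorescence plus signal to noise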
[2] = probe aNOTCH3 binding on compound microarray – biochemical, small-molecule microarray, 635/667 nm fluorescence, primary screen (AID 1120); conditions: higher = more signal;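 note: probe is a biotin-tagged antibody raised against NOTCH3 rather than NOTCH3 protein; score merges spot fluorescence near 667 nm with spot signal to noise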
[3] = probe aNOTCH2 binding on compound microarray – biochemical, small-molecule microarray, 635/667 nm fluorescence, primary screen (AID 1121); conditions: higher = more signal;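 note: score merges feature fluorescence read at 667 nm with its signal to noise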
[4] = biological target: Carbonic anhydrase 2 (Homo sapiens) (UniProt P00918); test: compounds binding carbonic anhydrase 2 – biochemical, small-molecule microarray, Alexa647-labelled CAII, profiling panel (AID 1122); conditions: CAII-A647 binding fluorescence, higher = more signal
[5] = COS7 lysate on small-molecule microarray, probe aHis, 635 nm (AID 1123); conditions: COS7 cell lysate, fluorescence, higher = more signal;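 note: z-score combines 667nm fluorescence intensity with signal-to-noise per printed compound spot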
[6] = probe aLAP1 signal on lysate-treated microarray – cell lysate, small-molecule microarray, COS7 lysate, primary screen (AID 1124); conditions: probe aLAP1, fluorescence, higher = more signal;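 note: lysate comes from COS7 cells expressing LAP1 and is applied at 0.3 µg/mL; score merges spot fluorescence near 667 nm with signal-to-noise over triplicate slides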
Sam68 (KHDRBS1) = test: compounds binding KHDRBS1 protein – biochemical, small-molecule microarray, 635 nm fluorescence, primary screen (AID 1125); conditions: higher = more signal;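 note: score merges 667 nm channel intensity with signal to noise over triplicate slides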
[7] = system: Chordin-like protein 2 (CHRDL2); test: compounds binding chordin-like 2 – biochemical, small-molecule microarray, 635 nm fluorescence, primary screen (AID 1126); conditions: fluorescence 635 nm, higher = more signal;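 note: printed compound slides probed with Chrdl2 protein at 4 µg/mL for 1 h at 4 C; score merges 667 nm emission intensity with signal to noise over three replicate slides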
[8] = biological target: Concanavalin-A (Canavalia ensiformis) (UniProt P02866); test: compounds binding concanavalin A lectin – biochemical, small-molecule microarray, Alexa647 label, 635 nm, artefact control for SMM control protein annotation, primary screen (AID 1127); conditions: ConA-A647 binding fluorescence, higher = more signal;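 note: z combines 667 nm emission intensity with signal-to-noise across three replicate slides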
Chain of Concanavalin-A (Canavalia ensiformis) (P02866 whole entry, looked up): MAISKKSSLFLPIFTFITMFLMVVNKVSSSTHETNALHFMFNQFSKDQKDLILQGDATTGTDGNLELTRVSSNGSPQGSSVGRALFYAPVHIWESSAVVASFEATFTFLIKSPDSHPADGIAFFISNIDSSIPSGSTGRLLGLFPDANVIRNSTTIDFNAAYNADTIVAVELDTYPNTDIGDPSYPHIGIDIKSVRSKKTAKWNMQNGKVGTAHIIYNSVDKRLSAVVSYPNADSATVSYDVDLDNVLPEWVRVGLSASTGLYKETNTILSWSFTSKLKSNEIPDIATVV

Chain of Albumin (Bos taurus) (P02769 whole entry, looked up): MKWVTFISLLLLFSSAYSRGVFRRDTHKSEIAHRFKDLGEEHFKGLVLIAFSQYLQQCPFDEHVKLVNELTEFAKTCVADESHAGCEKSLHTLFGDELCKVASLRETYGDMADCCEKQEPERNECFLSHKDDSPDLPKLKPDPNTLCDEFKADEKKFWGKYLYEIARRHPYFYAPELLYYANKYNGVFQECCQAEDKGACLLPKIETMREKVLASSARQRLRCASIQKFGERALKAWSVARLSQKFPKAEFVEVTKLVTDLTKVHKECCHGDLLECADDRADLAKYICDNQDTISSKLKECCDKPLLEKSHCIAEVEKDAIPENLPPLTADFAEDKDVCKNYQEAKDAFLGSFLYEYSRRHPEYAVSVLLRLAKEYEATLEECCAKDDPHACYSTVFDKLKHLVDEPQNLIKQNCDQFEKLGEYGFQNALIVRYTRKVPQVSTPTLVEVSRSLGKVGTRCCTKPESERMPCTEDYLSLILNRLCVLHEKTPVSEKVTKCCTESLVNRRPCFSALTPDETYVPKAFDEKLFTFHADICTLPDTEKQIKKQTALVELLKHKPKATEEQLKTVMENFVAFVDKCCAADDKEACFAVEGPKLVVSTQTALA

SMILES: CC1CC/C=C\[C@H]2OC34C=CCN(c5ccc6ccccc6c5)C(=O)[C@H]3N(CCCO)C(=O)[C@@H]4C2C(=O)O1 (stereo not given in full)
- composite z-score (Albumin (Bos taurus)): -0.132
- composite Z-score [1]: 1.18 (inactive)
- composite z-score [2]: -0.276
- composite z-score [3]: -0.16
- composite z-score [4]: 0.574
- composite z-score [5]: -0.515
- composite z-score [6]: -0.701
- composite z-score (Sam68 (KHDRBS1)): -0.335
- composite z-score [7]: -1.77
- composite z-score [8]: -0.71

SMILES: NCCCCCCNC(=O)[C@@H]1C[C@@H]2C(=O)N[C@@H](CCCCN)C(=O)N2[C@@H]1c1ccc(O)cc1
- composite z-score (Albumin (Bos taurus)): -1.58
- composite Z-score [1]: 1.7 (inactive)
- composite z-score [2]: -0.0431
- composite z-score [3]: -0.0386
- composite z-score [4]: 0.782
- composite z-score [5]: 1.68
- composite z-score [6]: 1.18
- composite z-score (Sam68 (KHDRBS1)): 0.762
- composite z-score [7]: 0.667
- composite z-score [8]: 0.0619

SMILES: CC(c1ccccc1)C(O)C1C=CC2C(=O)N(C)C(=O)C2N1Nc1ccccc1 (stereo not given)
- composite z-score (Albumin (Bos taurus)): 0.921
- composite Z-score [1]: 0.318 (inactive)
- composite z-score [2]: 0.5
- composite z-score [3]: -0.0067
- composite z-score [4]: 0.601
- composite z-score [5]: 2.5
- composite z-score [6]: 0.406
- composite z-score (Sam68 (KHDRBS1)): 1.31
- composite z-score [7]: -0.826
- composite z-score [8]: 1.21

SMILES: CC(=O)NCCCC[C@@H]1NC(=O)[C@@H]2C[C@H](C(=O)NCCCCCN)[C@H](c3cccc(OCCO)c3)N2C1=O
- composite z-score (Albumin (Bos taurus)): 0.379
- composite Z-score [1]: 0.36 (inactive)
- composite z-score [2]: 0.324
- composite z-score [3]: 0.0181
- composite z-score [4]: 0.697
- composite z-score [5]: 0.812
- composite z-score [6]: 0.0312
- composite z-score (Sam68 (KHDRBS1)): 0.803
- composite z-score [7]: 0.56
- composite z-score [8]: 1.11

SMILES: CCCC=C(CCC)[C@@H](NS(=O)(=O)c1ccc(C(F)(F)F)cc1)c1ccccc1
- composite z-score (Albumin (Bos taurus)): -0.127
- composite Z-score [1]: 0.404 (inactive)
- composite z-score [2]: 0.149
- composite z-score [3]: 0.115
- composite z-score [4]: 0.0051
- composite z-score [5]: 1.34
- composite z-score [6]: -0.122
- composite z-score (Sam68 (KHDRBS1)): 0.42
- composite z-score [7]: -0.732
- composite z-score [8]: 0.277

SMILES: CN1C2C=C(CCCO)C(C3C(=O)N(C(N)=O)C(=O)C32)C1C1CC1 (stereo not given)
- composite z-score (Albumin (Bos taurus)): -0.0873
- composite Z-score [1]: -1.14 (inactive)
- composite z-score [2]: -0.272
- composite z-score [3]: -0.14
- composite z-score [4]: 0.234
- composite z-score [5]: 0.043
- composite z-score [6]: -0.182
- composite z-score (Sam68 (KHDRBS1)): 0.0346
- composite z-score [7]: -0.0334
- composite z-score [8]: 0.31

SMILES: COCCOC(=O)N1C(=O)[C@@]2(c3cc(C#CC4(O)CCCCCC4)ccc31)[C@H](C(=O)Nc1nc3ccccc3s1)[C@H]1C(=O)O[C@H](c3ccccc3)[C@H](c3ccccc3)N1[C@@H]2c1ccc(O)cc1
- composite z-score (Albumin (Bos taurus)): 0.25
- composite Z-score [1]: 0.56 (inactive)
- composite z-score [2]: 0.188
- composite z-score [3]: -0.088
- composite z-score [4]: 0.303
- composite z-score [5]: 1.59
- composite z-score [6]: 0.713
- composite z-score (Sam68 (KHDRBS1)): 1.3
- composite z-score [7]: 0.626
- composite z-score [8]: 1.18

SMILES: CC(C)c1ccc(NN2C(C(O)c3ccc(C#N)cc3)C=CC3C(=O)N(c4ccccc4)C(=O)C32)cc1 (stereo not given)
- composite z-score (Albumin (Bos taurus)): 1.04
- composite Z-score [1]: 0.238 (inactive)
- composite z-score [2]: 0.33
- composite z-score [3]: -0.0296
- composite z-score [4]: 0.358
- composite z-score [5]: 2.84
- composite z-score [6]: 0.982
- composite z-score (Sam68 (KHDRBS1)): 1.3
- composite z-score [7]: 0.0494
- composite z-score [8]: 0.926

SMILES: COC(=O)c1c(CC[C@@H](CO)NC(=O)N2CCC[C@H]2Cn2cc(C3(O)CCCCC3)nn2)oc(C(C)=O)c1C(=O)OC
- composite z-score (Albumin (Bos taurus)): 0.844
- composite Z-score [1]: 0.506 (inactive)
- composite z-score [2]: -0.0328
- composite z-score [3]: -0.0795
- composite z-score [4]: 0.707
- composite z-score [5]: 1.44
- composite z-score [6]: 0.473
- composite z-score (Sam68 (KHDRBS1)): 1.28
- composite z-score [7]: 1.09
- composite z-score [8]: 1.04

SMILES: C=C(COC)/C(=C/C[C@H](OC(=O)c1ccncc1)c1ccccc1OCCO)c1cc(C(=O)OC)ccc1OC
- composite z-score (Albumin (Bos taurus)): 0.601
- composite Z-score [1]: 0.614 (inactive)
- composite z-score [2]: 0.118
- composite z-score [3]: -0.11
- composite z-score [4]: 0.752
- composite z-score [5]: 1.2
- composite z-score [6]: 0.0479
- composite z-score (Sam68 (KHDRBS1)): 1.27
- composite z-score [7]: 0.0156
- composite z-score [8]: 0.784

SMILES: COc1cc2c(cc1O)C(C1CC1)N(C)CC2 (stereo not given)
- composite z-score (Albumin (Bos taurus)): 0.789
- composite Z-score [1]: -0.519 (inactive)
- composite z-score [2]: -0.257
- composite z-score [3]: -0.19
- composite z-score [4]: 0.902
- composite z-score [5]: -0.374
- composite z-score [6]: -0.308
- composite z-score (Sam68 (KHDRBS1)): -0.758
- composite z-score [7]: -0.778
- composite z-score [8]: -1.91

SMILES: CC(C)[Si](C#CCCCC#N)(O[C@H](c1ccccc1)c1cn(Cc2ccccc2)nn1)C(C)C
- composite z-score (Albumin (Bos taurus)): 0.728
- composite Z-score [1]: -0.535 (inactive)
- composite z-score [2]: 0.123
- composite z-score [3]: -0.174
- composite z-score [4]: 0.249
- composite z-score [5]: 0.691
- composite z-score [6]: 0.272
- composite z-score (Sam68 (KHDRBS1)): 1.16
- composite z-score [7]: 0.568
- composite z-score [8]: 0.536

SMILES: O=C1C2C=CC(C(O)C3CC=CCC3)N(Nc3ccccc3)C2C(=O)N1c1ccccc1 (stereo not given)
- composite z-score (Albumin (Bos taurus)): 0.918
- composite Z-score [1]: 2.06 (inactive)
- composite z-score [2]: 0.366
- composite z-score [3]: 0.0607
- composite z-score [4]: 0.749
- composite z-score [5]: 2.33
- composite z-score [6]: 0.093
- composite z-score (Sam68 (KHDRBS1)): 1.07
- composite z-score [7]: 0.718
- composite z-score [8]: 0.567

SMILES: CO[C@H]1O[C@H](CO)[C@@H](OC(=O)Nc2ccccc2)[C@H](OC(=O)c2cc3ccccc3[nH]2)[C@H]1OC(=O)c1cc2ccccc2[nH]1
- composite z-score (Albumin (Bos taurus)): 0.124
- composite Z-score [1]: 1.12 (inactive)
- composite z-score [2]: -0.0368
- composite z-score [3]: -0.0166
- composite z-score [4]: 0.793
- composite z-score [5]: 0.68
- composite z-score [6]: 0.94
- composite z-score (Sam68 (KHDRBS1)): 0.396
- composite z-score [7]: 0.132
- composite z-score [8]: 0.282

SMILES: CCOC(=O)C[C@H]1[C@H](OC(=O)Cc2ccc3c(c2)OCO3)[C@@H](NC(=O)c2ccc3ccccc3n2)c2cc(OCCCO)ccc2N1C(=O)c1ccccc1
- composite z-score (Albumin (Bos taurus)): -0.233
- composite Z-score [1]: 0.221 (inactive)
- composite z-score [2]: -0.124
- composite z-score [3]: -0.18
- composite z-score [4]: 0.0645
- composite z-score [5]: 0.109
- composite z-score [6]: -0.115
- composite z-score (Sam68 (KHDRBS1)): 0.416
- composite z-score [7]: 0.528
- composite z-score [8]: 0.321

SMILES: COc1cc(C(O)C2C=CC3C(=O)N(C)C(=O)C3N2Nc2ccccc2)cc(OC)c1OC (stereo not given)
- composite z-score (Albumin (Bos taurus)): 0.785
- composite Z-score [1]: -0.014 (inactive)
- composite z-score [2]: 0.962
- composite z-score [3]: 0.106
- composite z-score [4]: 0.818
- composite z-score [5]: 3.2
- composite z-score [6]: 0.708
- composite z-score (Sam68 (KHDRBS1)): 1.11
- composite z-score [7]: -0.0836
- composite z-score [8]: 1.01
